For eight compounds, Potency results are on record in PubChem BioAssay (Tox21).

The structures appear in SMILES notation. Values joined by “and” are separate entries in the source; they are usually repeats but may differ in a detail not shown here. Identical values can stand only once. Unmarked numbers belong to inactive results. Results filed as inconclusive are left out. Active and inactive are the calls of the source. Unless noted, the call rests on the fitted dose curve.

A short description of assay [1]: Nuclear factor erythroid 2-related factor 2/antioxidant responsive element (Nrf2/ARE) small molecule agonists: qHTS cell viability counter screen in human keratinocytes (AID 1919968; active means well fitted curve in the direction sought with a large enough effect in the repeat runs; an effect the other way counts as inactive or inconclusive; further: nearly all actives have a fitted effect of over 55% in size; further: potency means the concentration at half of the fitted maximal effect). The method in brief:
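Seed 1,500 KeratinoSens cells per well, then incubate 5 h at 37 C/5% CO2. Add compounds in DMSO and incubate 23 h. Add CellTiter-Fluor, wait 1 h and read fluorescence.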
In general terms: Quantitative high-throughput screening tests each substance at several concentrations.

The nature of assay [2]: Nuclear factor erythroid 2-related factor 2/antioxidant responsive element (Nrf2/ARE) small molecule agonists: luciferase reporter gene qHTS assay in human keratinocytes (AID 1919969). Further: nearly all actives have a fitted effect of over 35% in size. Background: In a reporter assay the amount or activity of a reporter protein is the signal.
For assay [3], the target named is Gonadotropin-releasing hormone receptor (Homo sapiens) (UniProt P30968). The assay can be described thus: Human gonadotropin-releasing hormone receptor (GnRHR) small molecule agonists, calcium flux assay in GnRHR-HEK293 cells (AID 1920063). Further: nearly all actives have a fitted effect of over 35% in size. Further: potency means the concentration at half of the fitted maximal effect. Summed up:
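Cells: HEK293 stably expressing human GnRHR. Steps: overnight (18 h) culture, 1 h calcium dye loading at 37 C, compound addition, kinetic fluorescence read at 480/540 nm. Each compound tested at 15 concentrations in triplicate.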
In general terms: Calcium flux is commonly read through the fluorescence of an indicator in the cells.

In assay [4] the target is KiSS-1 receptor (Homo sapiens) (UniProt Q969F8). The assay can be described thus: Human kisspeptin (KISS1R) small molecule agonists, calcium flux assay in KISS1R-HEK293 cells (AID 1920064; active means well fitted curve in the direction sought with a large enough effect in the repeat runs; an effect the other way counts as inactive or inconclusive). Summed up:
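Cells plated and incubated 18 h; dye added, 1 h at 37 C; compounds in DMSO pinned in; signal read at 480/540 nm every second for 3 min. Each compound tested at 15 concentrations in triplicate.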

The nature of assay [5]: p53 small molecule agonists, cell-based qHTS assay with human liver microsomes (AID 1963577). Summed up: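 In this qHTS, p53 response-element beta-lactamase cells receive test compound together with a microsome/NADPH activating system (0.5 mg/mL final each) and are incubated 16 h at 37 C before LiveBLAzer fluorescence detection.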
A short description of assay [6]: p53 small molecule agonists, cell-based qHTS assay with rat liver microsomes (AID 1963578). The method in brief:
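Agonist mode in p53RE-bla reporter cells, with compounds co-incubated 16 h at 37 C alongside 0.5 mg/mL rat liver microsomes and 0.5 mg/mL NADPH (final), followed by a 2 h LiveBLAzer detection step.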

A short description of assay [7]: p53 small molecule agonists, cell-based qHTS assay with human liver microsomes: qHTS cell viability counter screen (AID 1963579). Further: nearly all actives have a fitted effect of over 45% in size. Summed up:
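Metabolically activated exposure: compounds, human liver microsomes and NADPH (0.5 mg/mL final apiece) were added to p53RE-bla cells seeded 5 h earlier, left 16 h at 37 C, and then assessed for viability by CellTiter-Glo luminescence.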

Assay [8] in a line: p53 small molecule agonists, cell-based qHTS assay with rat liver microsomes: qHTS cell viability counter screen (AID 1963580). Further: nearly all actives have a fitted effect of over 45% in size. The method in brief: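 In HCT-116 cells carrying a p53 response element-bla reporter, compounds were metabolically activated in situ by rat liver microsomes with NADPH over 16 h. Cell ATP content then served as the cytotoxicity measure.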
Assay [9] is described as follows: p53 small molecule agonists, cell-based qHTS assay: qHTS cell viability counter screen (AID 1963581). Further: nearly all actives have a fitted effect of over 45% in size. Summed up:
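Cells: HCT-116 with p53 response element-driven beta-lactamase. Treatment: 16 h, 37 C, compounds in DMSO. Read: CellTiter-Glo luminescence after 30 min RT.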

For assay [10], the target named is 5-hydroxytryptamine receptor 2A (Homo sapiens) (UniProt P28223). The assay can be described thus: 5-hydroxytryptamine receptor 2A (HTR2A) small molecule antagonists, cell-based qHTS assay (AID 1963586). Further: nearly all actives have a fitted effect of over 45% in size. Further: potency means the concentration at half of the fitted maximal effect. Summed up: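 Antagonist-mode intracellular calcium assay: DOI (4 nM) added after 5 min compound pre-incubation at room temperature to dye-loaded HTR2A-CHO cells. Fluorescence followed for 3 min, sampled every second.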
Sequence of 5-hydroxytryptamine receptor 2A (Homo sapiens) (P28223 whole entry, looked up): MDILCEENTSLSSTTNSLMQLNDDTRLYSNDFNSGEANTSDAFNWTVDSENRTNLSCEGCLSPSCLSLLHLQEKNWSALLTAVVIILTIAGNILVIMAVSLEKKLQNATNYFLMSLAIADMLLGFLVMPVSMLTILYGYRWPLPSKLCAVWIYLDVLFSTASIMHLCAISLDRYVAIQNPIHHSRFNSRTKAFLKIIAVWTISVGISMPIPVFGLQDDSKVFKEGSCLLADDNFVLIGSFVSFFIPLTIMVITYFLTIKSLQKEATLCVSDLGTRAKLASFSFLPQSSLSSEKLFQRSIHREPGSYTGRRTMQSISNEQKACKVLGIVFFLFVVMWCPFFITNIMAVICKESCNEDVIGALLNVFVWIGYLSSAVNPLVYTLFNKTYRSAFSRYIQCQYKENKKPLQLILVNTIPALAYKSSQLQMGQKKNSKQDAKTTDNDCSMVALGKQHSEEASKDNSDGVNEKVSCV

The target is the same in assay [11]. The assay can be described thus: 5-hydroxytryptamine receptor 2A (HTR2A) small molecule agonists, cell-based qHTS assay (AID 1963587). Further: nearly all actives have a fitted effect of over 30% in size. The method in brief: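 HTR2A-CHO cells, plated 18 h at 37 C/5% CO2, dye-loaded 1 h at 37 C; compounds in DMSO added by pin tool (agonist mode). Intracellular calcium flux read as kinetic fluorescence on FDSS over 2 min at 1 s intervals.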

Assay [12] deals with Muscarinic acetylcholine receptor M1 (Homo sapiens) (UniProt P11229). The assay can be described thus: Cholinergic receptor muscarinic 1 (CHRM1) small molecule antagonists, cell-based qHTS assay (AID 1963588). Further: nearly all actives have a fitted effect of over 40% in size. Summed up:
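CHRM1-CHO calcium-flux assay, antagonist mode. Cells were seeded 18 h, dye-loaded 1 h at 37 C and given compound for 5 min at RT, then acetylcholine was added at 50nM. FDSS fluorescence was read 3 min; 15 concentrations, three runs.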

For assay [13] the target is unchanged. Briefly: Cholinergic receptor muscarinic 1 (CHRM1) small molecule agonists, cell-based qHTS assay (AID 1963589). Further: nearly all actives have a fitted effect of over 35% in size. The method in brief:
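Agonist-mode qHTS in CHO cells stably carrying human muscarinic M1. Intracellular calcium is tracked by fluorescence every second after compound transfer; each compound runs at 15 concentrations in three independent runs.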

Assay [14] can be described thus: cAMP Responsive Elements (CRE) small molecule agonists, cell-based qHTS assay (AID 1963590). The method in brief:
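Agonist mode qHTS in CRE-bla HEK 293T cells: compounds dosed from DMSO for 3 h at 37 C/5% CO2, followed by LiveBLAzer B/G FRET substrate for 2 h at room temperature.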

Assay [15] can be described thus: cAMP Responsive Elements (CRE) small molecule antagonists, cell-based qHTS assay (AID 1963591; active means well fitted inhibition curve with a large enough effect in the signal ratio in the repeat runs, not every such curve was filed as active; the % refers to the signal ratio). Summed up: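 Antagonist mode: test compounds are co-incubated with the adenylyl cyclase activator NKH477 (0.25 uM final) on CRE-bla HEK293T cells for 3 h at 37 °C, followed by LiveBLAzer substrate loading.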
Assay [16] addresses Beta-2 adrenergic receptor (Homo sapiens) (UniProt P07550). The assay can be described thus: Adrenergic beta2 receptor (ADRB2) small molecule antagonists, cell-based qHTS assay (AID 1963592). Further: nearly all actives have a fitted effect of over 50% in size. Further: potency means the concentration at half of the fitted maximal effect. Summed up: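 Cells (CHO, stable ADRB2 overexpression) incubated 18-20hr at 37C; compounds added from DMSO; agonist mix (1nM isoproterenol, 100uM IBMX, 25uM Ro-20-1724) added; 0.5hr RT; d2-cAMP and anti-cAMP-cryptate added; 1hr RT; 665/615 nm read.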

The target is the same in assay [17]. The assay can be described thus: Adrenergic beta2 receptor (ADRB2) small molecule agonists, cell-based qHTS assay (AID 1963593).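 Further: CHO cells stably overexpressing human ADRB2.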 The method in brief: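 CHO cells stably over-expressing ADRB2 were plated overnight at 37C, then dosed with compounds plus a stimulation mix containing 100uM IBMX and 25uM Ro-20-1724 for 0.5hr at room temperature. cAMP was measured by HTRF competition, 1hr.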

Assay [18] has as its target D(2) dopamine receptor (Homo sapiens) (UniProt P14416). Briefly: Dopamine D2 receptor (DRD2) small molecule agonists, cell-based qHTS assay (AID 1963594). Further: nearly all actives have a fitted effect of over 35% in size. Summed up:
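HEK293 cells stably expressing DRD2 were cultured 24 h at 37 C, then given Ro20-1724 (0.1 mM final) and compounds for 10 min at room temperature. NKH477 (200nM) was then added for 30 min. cAMP was read by HTRF.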

For assay [19] the target is unchanged. Briefly: Dopamine D2 receptor (DRD2) small molecule antagonists, cell-based qHTS assay (AID 1963595; active means well fitted inhibition curve with a large enough effect in the signal ratio in the repeat runs, with a control signal flat; the % refers to the signal ratio; further: potency means the concentration at half of the fitted maximal effect). Summed up: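 Antagonism was scored as restored cAMP in HEK293-DRD2 cells. These cells were stimulated with 200 nM NKH477 and 12 nM quinpirole for 30 min at room temperature, in the presence of 0.1 mM Ro20-1724.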
Assay [20] can be described thus: G protein-coupled receptor (GPCR) small molecule agonists, calcium flux assay: HEK293 wild type cell line counter screen (AID 1920065). Summed up:
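Counter-screen of the Tox21 10K library for non-specific calcium release: dye-loaded cells received compounds in DMSO and were monitored by kinetic fluorescence (480/540 nm, 3 min). Fifteen concentrations, run in triplicate.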

Sequence of Beta-2 adrenergic receptor (Homo sapiens) (P07550 whole entry, looked up): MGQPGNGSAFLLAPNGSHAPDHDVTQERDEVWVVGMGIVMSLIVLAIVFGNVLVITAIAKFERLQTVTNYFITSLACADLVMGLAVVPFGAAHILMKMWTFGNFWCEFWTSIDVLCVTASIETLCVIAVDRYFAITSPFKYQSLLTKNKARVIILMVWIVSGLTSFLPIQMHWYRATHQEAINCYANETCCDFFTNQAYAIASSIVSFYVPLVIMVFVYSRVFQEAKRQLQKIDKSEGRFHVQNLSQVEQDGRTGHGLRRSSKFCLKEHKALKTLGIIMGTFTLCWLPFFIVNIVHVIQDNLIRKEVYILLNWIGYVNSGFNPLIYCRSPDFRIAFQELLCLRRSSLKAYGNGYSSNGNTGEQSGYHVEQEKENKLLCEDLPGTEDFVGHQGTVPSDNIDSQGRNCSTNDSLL
Sequence of Gonadotropin-releasing hormone receptor (Homo sapiens) (P30968 whole entry, looked up): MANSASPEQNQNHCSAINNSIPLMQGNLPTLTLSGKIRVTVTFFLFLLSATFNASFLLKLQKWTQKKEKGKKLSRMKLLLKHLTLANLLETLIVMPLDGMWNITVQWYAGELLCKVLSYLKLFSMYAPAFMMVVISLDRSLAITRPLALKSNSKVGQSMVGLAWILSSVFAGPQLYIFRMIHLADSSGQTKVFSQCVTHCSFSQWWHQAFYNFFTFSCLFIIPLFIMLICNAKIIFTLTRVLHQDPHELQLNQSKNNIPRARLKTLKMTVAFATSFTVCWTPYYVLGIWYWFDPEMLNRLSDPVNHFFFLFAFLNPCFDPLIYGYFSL
Sequence of KiSS-1 receptor (Homo sapiens) (Q969F8 whole entry, looked up): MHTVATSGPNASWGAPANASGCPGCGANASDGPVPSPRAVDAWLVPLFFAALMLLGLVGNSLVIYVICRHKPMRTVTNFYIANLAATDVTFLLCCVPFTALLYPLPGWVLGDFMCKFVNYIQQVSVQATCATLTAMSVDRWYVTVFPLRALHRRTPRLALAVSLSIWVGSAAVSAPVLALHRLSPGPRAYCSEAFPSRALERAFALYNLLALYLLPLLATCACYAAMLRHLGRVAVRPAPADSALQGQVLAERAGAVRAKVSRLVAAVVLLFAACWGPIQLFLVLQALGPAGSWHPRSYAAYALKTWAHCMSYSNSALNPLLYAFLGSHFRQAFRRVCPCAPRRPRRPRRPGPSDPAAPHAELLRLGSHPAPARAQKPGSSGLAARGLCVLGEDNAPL
Sequence of D(2) dopamine receptor (Homo sapiens) (P14416 whole entry, looked up): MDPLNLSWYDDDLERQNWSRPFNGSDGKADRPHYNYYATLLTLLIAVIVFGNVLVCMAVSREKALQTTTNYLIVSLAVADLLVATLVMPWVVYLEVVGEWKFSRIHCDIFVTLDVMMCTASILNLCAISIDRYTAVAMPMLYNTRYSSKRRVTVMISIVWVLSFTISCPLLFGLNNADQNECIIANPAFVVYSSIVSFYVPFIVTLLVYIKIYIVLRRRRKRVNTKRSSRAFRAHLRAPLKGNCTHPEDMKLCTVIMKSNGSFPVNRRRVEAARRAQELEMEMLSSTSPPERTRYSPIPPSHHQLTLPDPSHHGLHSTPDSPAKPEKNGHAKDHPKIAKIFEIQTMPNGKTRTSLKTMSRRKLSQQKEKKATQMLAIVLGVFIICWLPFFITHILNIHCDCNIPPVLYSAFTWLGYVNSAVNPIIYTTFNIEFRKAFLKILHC
Sequence of Muscarinic acetylcholine receptor M1 (Homo sapiens) (P11229 whole entry, looked up): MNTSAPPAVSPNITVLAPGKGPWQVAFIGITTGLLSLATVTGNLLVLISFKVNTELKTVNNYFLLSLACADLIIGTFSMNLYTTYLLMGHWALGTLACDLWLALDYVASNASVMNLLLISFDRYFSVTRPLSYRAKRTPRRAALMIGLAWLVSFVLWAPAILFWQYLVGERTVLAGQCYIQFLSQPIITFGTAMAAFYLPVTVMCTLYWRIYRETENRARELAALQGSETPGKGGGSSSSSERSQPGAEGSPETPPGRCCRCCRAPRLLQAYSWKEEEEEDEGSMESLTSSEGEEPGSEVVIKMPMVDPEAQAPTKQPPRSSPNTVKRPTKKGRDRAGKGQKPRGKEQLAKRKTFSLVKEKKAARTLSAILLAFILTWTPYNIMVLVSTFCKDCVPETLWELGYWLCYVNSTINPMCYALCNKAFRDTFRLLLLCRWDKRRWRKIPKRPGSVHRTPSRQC

With `COCCCOc1cc(C[C@@H](C[C@H](N)[C@@H](O)C[C@H](C(=O)NCC(C)(C)C(N)=O)C(C)C)C(C)C)ccc1OC`, the Potency entry in [1], in assay [2], in assay [3], in assay [4], in assay [5] and in assay [6] was “inactive” in each case. The Potency result in assay [7], in assay [8], in assay [9], in assay [10], in [11] and in assay [12] was “inactive” each time. Moreover, the Potency result in [13], in assay [14], in [15], in assay [16], in assay [17] and in assay [18] was “inactive” throughout. Moreover, the Potency entry in assay [19] is “inactive”.
As to `O=c1cc(CO)occ1O`, the Potency entry in assay [1], in assay [2], in [3], in assay [4], in [5] and in [6] was “inactive” each time. Also, the Potency entry in assay [7], in [8], in assay [9], in assay [10], in [11] and in [12] was “inactive” throughout. Also, the Potency result in assay [13], in [14], in assay [15], in assay [16], in assay [17] and in assay [18] was “inactive” in each case. For the same compound, the Potency result in assay [19] is “inactive”.
Take `CC(=O)Nc1ccc(N=Nc2cc(C)ccc2O)cc1`: the Potency result in [1], in assay [2], in [3], in assay [4], in assay [5] and in assay [6] was “inactive” each time. Moreover, the Potency entry in assay [7], in assay [8], in assay [9], in [10], in assay [11] and in [12] was “inactive” throughout. Further, the Potency result in assay [13], in assay [14], in [15], in assay [16], in [17] and in [18] was “inactive” in each case. In assay [19], the Potency result was “inactive”.
`CC(C)(C)NCC(O)c1ccc(O)c(CO)c1` (stereo not drawn): the Potency entry in assay [1], in assay [2], in assay [4], in [20], in assay [9] and in assay [18] was “inactive” in each case. Besides, the Potency was 30.1 nM (active) in assay [3]; 962 nM (active) and 750 nM (active) in [19].
For the compound `OCCN1CCN(CCCN2c3ccccc3C=Cc3ccccc32)CC1`, the Potency result in assay [1], in assay [2], in assay [3], in assay [4], in assay [5] and in [6] was “inactive” throughout. For the same compound, the Potency entry in assay [7], in assay [8], in [11], in assay [13], in [14] and in assay [15] was “inactive” each time. For the same compound, the Potency entry in assay [16], in [17] and in assay [18] was “inactive” throughout. Besides, the Potency in assay [10] was 16.3 µM (active).
On to `CCCCCCCCCCCCCCCCCCOCC(O)CO` (stereo not drawn), for which the Potency result in assay [1], in assay [2], in [3], in [4], in [5] and in assay [6] was “inactive” each time. The Potency entry in assay [7], in [8], in [9], in assay [10], in assay [11] and in assay [12] was “inactive” in each case. For the same compound, the Potency result in assay [13], in assay [14], in [15], in assay [17] and in assay [18] was “inactive” throughout.
On to `CCOC(=O)N1CCC(=C2c3ccc(Cl)cc3CCc3cccnc32)CC1`, for which the Potency in assay [1] is 68.6 µM (active) and 26.6 µM (active); in [16], 54.5 µM (active). The Potency result in assay [2], in [3], in assay [4], in [20], in assay [9] and in assay [14] was “inactive” in each case. Further, the Potency entry in assay [15], in [18] and in [19] was “inactive” each time.
`OCc1c2ccccc2cc2ccccc12`: the Potency result in [1], in [2], in [3], in [4], in assay [5] and in assay [6] was “inactive” throughout. For the same compound, the Potency result in [7], in assay [8], in assay [9], in assay [10], in assay [11] and in assay [12] was “inactive” throughout. Also, the Potency result in assay [13], in assay [14], in assay [15], in [16], in [17] and in [18] was “inactive” each time. The Potency result in assay [19] is “inactive”.
